In PubChem BioAssay AID1117319 (Southern Research Institute, 2015):
Values joined by “and” are separate entries in the source; they are usually repeats but may differ in a detail not shown here. Identical values can stand only once. Out of some 260,000 compounds screened, about 1,500 (0.58%) were called active. About 5% were inconclusive and are not listed.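 Rule for the calls: active = inhibition above a set limit at one or more doses, reproduced on every date tested; inconclusive = results disagree between test dates, or hit never tested in dose response; inactive = the rest.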 These entries were drawn from the full list. Potency and affinity values are given separately.

These compounds were tested against Virion infectivity factor (Human immunodeficiency virus type 1 group M subtype B (isolate BH10)) + Virion infectivity factor (Human immunodeficiency virus type 1 group M subtype B (isolate BRU/LAI)) + Virion infectivity factor (Human immunodeficiency virus type 1 group M subtype B (isolate PCV12)) + Virion infectivity factor (Human immunodeficiency virus type 1 group M subtype B (isolate HXB2)) + DNA dC->dU-editing enzyme APOBEC-3G (Homo sapiens) (UniProt P69720+P69721+P69722+P69723+Q9HC16) (assay: HIV-1 Vif–A3G interaction blockers – biochemical, TR-FRET, GST-Vif 1-94, biotin-A3G peptide, dose response retest, primary screen (AID 1117319;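 note: Vif residues 1-94 fused to GST binding biotinylated APOBEC3G peptide 110-148; 0% = full assay without inhibitor and 100% = GST in place of GST-Vif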)). Conditions: TR-FRET GST-Vif / biotin-A3G peptide binding; hits give high values.

inhibition, inactive:
CC1(C)Cc2cccc(OCC(=O)N3CCN(c4ccccc4F)CC3)c2O1 -1.24%
CN(c1ccccc1)c1nc(-n2ccnc2)nc(-n2ccnc2)n1 -3.98%
c1ccc(N(c2ccccc2)c2nc(-n3ccnc3)nc(-n3ccnc3)n2)cc1 -4.38% and -2.66%
O=C(NCCC1=CCCCC1)c1ccc2c(=O)n3c(nc2c1)CCCCC3 -3.44%
Cc1cc(C)nc(N2CCCC(C(=O)NCc3ccc4c(c3)OCO4)C2)n1 (configuration not stated) -5.32%
COc1cc(C)c(NC(=O)COc2cccc3c2OC(C)(C)C3)cc1OC -1.98%
Cc1cc2c(ccc3c2no[n+]3[O-])nn1 7.27%
[O-][n+]1onc2c3ccnnc3ccc21 0.24%
CCOc1ccc(CCNC(=O)c2cccc(S(=O)(=O)N3CCCCC3)c2)cc1OCC -3.3%
O=C(Cn1c(=S)[nH]c2ncccc2c1=O)NCCc1ccccc1 -0.88%
O=C(NCCCN1CCOCC1)c1ccc2c(=O)n(Cc3ccccc3)c(=S)[nH]c2c1 -10.2%
CCOC(=O)C1=C(Cc2ccc(OC)cc2)C(=O)c2ccccc2C1=O 24.3%
CCOC(=O)C1=C(O)c2ccccc2C(=O)/C1=C\c1ccc(CC)cc1 31.5%
CCN(CC)/C(=N\S(=O)(=O)c1ccc(F)cc1)c1ccccc1 3.32%
COCCNC(=S)N1CCCN(c2nc3cc(C)ccc3cc2C#N)CC1 3.12%
Cc1ccc(S(=O)(=O)N(Cc2ccccc2)c2ccccc2C(=O)NCc2cccnc2)cc1 1.8%
COc1ccc(NCc2n[nH]c(=O)c3ccccc23)cc1 4.49%
O=c1[nH]nc(CNc2ccc(C(F)(F)F)cc2)c2ccccc12 -3.84%
CC(NC(=O)COC(=O)c1cc(S(=O)(=O)N2CCOCC2)ccc1F)c1ccccc1 (configuration not stated) 4.22%
Cc1ccc(S(=O)(=O)Nc2cccc(C(=O)N3CCC(C(N)=O)CC3)c2)cc1 -11.3%
O=C(CSc1nc2ccccc2c(=O)n1-c1ccccc1Cl)Nc1cccc(S(=O)(=O)N2CCOCC2)c1 12.8%
Cc1cc(C)nc(NS(=O)(=O)c2ccc(NC(=O)c3cc(=O)c4ccccc4o3)cc2)n1 -13.1%
Cc1ccc(C(=O)NC(=S)NNC(=O)COc2ccc([N+](=O)[O-])cc2)cc1 -1.27%
Cc1cc(C=C2C(=O)c3ccccc3C2=O)c(C)n1-c1cccc(C(=O)O)c1 24.6%
Cc1cc(/C=C2/NC(=O)N(c3ccccc3)C2=O)c(C)n1-c1cccnc1 5.85%
Cc1cccc(N2C(=O)CC(N3CCN(c4ccccc4)CC3)C2=O)c1 (configuration not stated) 6.83%
Cc1ccccc1N=C1NC(=O)CS1 -1.84%
Cc1ccc(N=C2NC(=O)CS2)cc1 32.9%
CCOC(=O)C(NC(=O)c1cccc(Cl)c1)(Nc1sc2c(c1C(N)=O)CCC2)C(F)(F)F (configuration not stated) 30.9%
Nc1nc2nc(-c3ccc(F)cc3)cc(C(F)(F)F)n2n1 12.1%
COc1ccc(NS(=O)(=O)c2cccc(C(=O)NNC(=O)c3ccccc3O)c2)cc1 9.79%
COc1ccc(NS(=O)(=O)c2cccc(C(=O)NNC(=O)c3cccc(NC(C)=O)c3)c2)cc1 2.28%
CCc1ccc(N(C(=O)CNC(=O)c2ccco2)C(C(=O)NCC2CCCO2)c2ccccc2)cc1 (configuration not stated) 6.06%
O=C(CCNC(=O)c1ccccc1Cl)Nc1nc(-c2ccccc2Cl)cs1 15.5%
NC(=O)c1ccc(-n2nnnc2SCc2ccccc2)cc1 -2.97%
COC(=O)c1ccccc1-c1ccc(C=O)o1 -12.2%
COC(=O)c1ccccc1-c1ccc(/C=N/NC(N)=O)o1 -4.17%
COc1cc(/C=C(\C#N)c2ccccn2)cc(OC)c1O 7.21%
COc1cc(C(=O)Oc2cccc(C=O)c2)cc(OC)c1OC 8.54%
O=C(O)c1ccc(CSc2nnc(COc3ccccc3)o2)cc1 -5.6%
CCc1ccc(OCc2nnc(SCc3ccc(C(=O)O)cc3)o2)cc1 -1.45%
CSCCC(NC(=O)c1ccccc1Cl)C(=O)N1CCN(c2ccccn2)CC1 (configuration not stated) -6.33%
COc1ccc(-c2noc(CCC(=O)N3CCN(c4cccc(C(F)(F)F)c4)CC3)n2)cc1 22.9% and -0.11%
CC(C)N(Cc1ccccc1)C(=O)COC(=O)C1CCN(c2ccc(C(F)(F)F)cn2)CC1 -3.12%
O=C1C(=O)c2c(ccc3ccccc23)-c2ccccc21 -6.35%
Oc1ccc2ccccc2c1Br 0.97%
CCCCCCCCC#Cc1nc(C)ccc1OC -3.1%
CCOC(=O)N1C2=NC(C(=O)OC)=C(C(=O)OC)[C@@H]3Nc4ccccc4[C@]23C[C@H]1C(=O)OC 4.32%
C[C@H]1CN([C@@H](C)CO)C(=O)CCCn2nncc2CO[C@@H]1CN(C)C(=O)NC1CCCCC1 1.5%
O=C(O)c1ccccc1C(=O)Nc1ccc(-n2nccc2C(F)(F)F)cc1 -1.72%
O=C(CNc1ccc(F)cc1)N/N=C1\CCCc2ccccc21 -0.54%
COC(=O)CSc1nc(N)nc(C)c1Cl -8.89%
CC1=C(C(=O)N2CCOCC2)C(c2ccc(O)cc2)NC(=S)N1 (configuration not stated) 17.4%
c1ccc2c3c(cc(N4CCOCC4)c2c1)OC1(N2CCOCC2)CCCCC1O3 (configuration not stated) -2.4%
COc1cc(OC)cc(C(=O)N[C@H](C(=O)Nc2cc(C)cc(C)c2)C(C)C)c1 -1.59%
COc1ccc(OC)c2[nH]c(=O)c(CCNC(=O)C(=O)c3c(C)[nH]c4ccccc34)cc12 2.37%
CC[n+]1cccc(-c2nc3ccccc3s2)c1 5.45%
CCOC(=O)CSc1nnc(CNC(=O)Cc2ccccc2)n1-c1ccccc1OC -6.46%
COC(=O)CSc1nnc(CNC(=O)c2cccc(C)c2)n1-c1ccccc1OC 6.5%
Cc1ccc(CNC(=O)C2CC2c2ccccc2)cc1 (configuration not stated) -6.49%
CN(CC(=O)Nc1c(Cl)cccc1Cl)C(=O)Cc1ccsc1 -2.32%
Cc1cc(NC(=O)C2CC(c3ccc(F)cc3)=NO2)no1 (configuration not stated) 0.56%
CCc1cc2cccc(C)c2nc1SCC(=O)Nc1nonc1C 32.8%
COc1ccccc1CN(Cc1ccco1)S(=O)(=O)c1ccc(-n2cnnn2)c(OC)c1 0.86%
COc1cc(S(=O)(=O)N(Cc2ccccn2)Cc2ccco2)ccc1-n1cnnn1 -2.53%
CN[C@H]1C[C@H]2c3[nH]c4ccccc4c3CCN2C(=O)[C@H]1[C@H](C)O -5.11%
O=[N+]([O-])c1cc(F)c(N2CCCCC2)cc1N1CCOCC1 8.86%
N#Cc1cc(N2CCCCC2)c([N+](=O)[O-])cc1C#N -2.18%
CCN(c1ccccc1)S(=O)(=O)c1ccc(Oc2ccccc2)c(N)c1 2.08%
COc1cccc(C2=NOC(C(=O)NCc3cccs3)C2)c1 (configuration not stated) -3.08%
COc1ccc(C2=NOC(C(=O)NCc3cccs3)C2)cc1 (configuration not stated) -3.82%
COc1cc(-n2c(C)nc3ncn(-c4ccccc4)c3c2=O)cc(OC)c1OC 2.62%
CC(=O)Nc1ccc(OCC(O)Cn2cccn2)cc1 (configuration not stated) -6.52%
CCCN(CC(=O)Nc1ccccc1C)C(=O)C1CCN(C(=O)Nc2ccccc2)CC1 -0.04%
O=C(Oc1ccccc1)c1cccc(N2C(=O)CCC2=O)c1 -0.79%
N#Cc1c(Nc2cccc(F)c2)sc2c(O)cc(=O)[nH]c12 -5.54%
CCCNS(=O)(=O)c1ccc(CCC(=O)Nc2ccc3c(c2)OCO3)cc1 2.82%
CS(=O)(=O)N(CCc1ccccc1)CC(=O)Nc1ccc2c(c1)OCO2 13.8%
O=C(CCc1ccc(S(=O)(=O)NCCc2ccccc2)cc1)NCc1ccc2c(c1)OCO2 -2.37%
CS(=O)(=O)N(CC(=O)Nc1ccc2c(c1)OCCO2)Cc1ccccc1 24.5%
CC1(C)Cc2c(sc3nc(SCC(=O)N4CCOCC4)nc(N)c23)CO1 3.98%
CSc1nc(C)cc(OCC(=O)n2nc(C)cc2C)n1 1.86%
CC(=O)Nc1sc2c(c1C(c1ccccc1)N1CCOCC1)CCCC2 (configuration not stated) 5.78%
CCOC(=O)c1ccc(NC(=O)C(=O)NCc2ccncc2)cc1 27%
CC(=O)OCCNc1cc(N2CCN(C)CC2)c2noc3c2c1C(=O)c1ccccc1-3 3.2%
O=[N+]([O-])c1c(NCCO)cc(N2CCC3(CC2)OCCO3)c2nonc12 -8.02%
CCOC(=O)c1coc(C(=O)OCC)c1C(=O)OCC -10.9%
COc1ccc(-c2csc(NC3=NCCCCC3)n2)cc1 -3.94%
O=C1NC(=S)N/C1=C\c1cccc([N+](=O)[O-])c1 0.47%
O=C1NC(=S)N/C1=C/c1cc([N+](=O)[O-])ccc1O 0.15%
O=C(/C=C\Nc1ccccn1)c1ccccc1 1.92%
O=C(/C=C\Nc1ccc2c(c1)OCO2)c1ccccn1 -6.96%
